PAFAH2 FP inh: PAFAH2 enzyme inhibitors, primary screen, biochemical, fluorescence polarization, human; recombinant PAFAH2, FP-rhodamine activity probe; inhibition, % at 3.39 µM; hit rate 0.99% among 340,000;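 active = inhibition above the mean over all tested compounds plus 3 SD, cut at about 30% in these data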;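 note: inhibitors block probe labeling of enzyme so polarization drops; 0% = enzyme with DMSO and 100% = wells lacking PAFAH2 protein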
PAFAH1B2 FP inh: PAFAH1B2 enzyme inhibitors, primary screen, biochemical, fluorescence polarization, human; hit rate 1.2% among 340,000; AID 492953, 2010; Platelet-activating factor acetylhydrolase IB subunit alpha2 (Homo sapiens), P68402; inhibition, % at 3.39 µM; recombinant PAFAH1B2, FP-rhodamine activity probe;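 active = inhibition above the mean of all tested compounds plus 3 SD, cut at about 24% in these data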;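 note: 0% = enzyme with DMSO and 100% = wells lacking PAFAH1B2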
Target sequence (P68402 whole entry, looked up): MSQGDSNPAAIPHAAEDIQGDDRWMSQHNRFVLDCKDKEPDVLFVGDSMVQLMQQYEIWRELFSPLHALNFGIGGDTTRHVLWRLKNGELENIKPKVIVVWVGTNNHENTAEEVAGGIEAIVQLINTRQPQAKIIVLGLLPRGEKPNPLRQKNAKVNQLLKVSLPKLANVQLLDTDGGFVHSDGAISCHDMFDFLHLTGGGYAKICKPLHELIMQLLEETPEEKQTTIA
pPAFAH inh: pPAFAH enzyme inhibitors, primary screen, biochemical, fluorescence polarization, human; Platelet-activating factor acetylhydrolase (Homo sapiens), Q13093; inhibition, % at 3.39 µM; recombinant pPAFAH, FP-rhodamine probe fluorescence polarization; hit rate 1.5% among 330,000;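 active = inhibition above the mean inhibition across the screen plus 3 SD, cut at about 25% in these data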;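 note: inhibitors block binding of the rhodamine activity-based probe so polarization drops; 0% = enzyme with DMSO and 100% = wells lacking pPAFAH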
DAGLB inh: DAGLB lipase inhibitors, primary screen, biochemical, fluorescence, HTS; hit rate 0.059% among 340,000; inhibition, % at 5.17 µM; AID 504411, 2011; Diacylglycerol lipase-beta (Homo sapiens), Q8NCG7; HEK293T DAGLB membrane lysate, EnzChek fluorogenic substrate; in the data active = inhibition above about 34%;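 note: 0% = enzyme with vehicle and 100% = wells lacking enzyme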
PAFAH1B3 inh: PAFAH1B3 enzyme inhibitors, primary screen, biochemical, fluorescence polarization, human; Platelet-activating factor acetylhydrolase IB subunit alpha1 (Homo sapiens), Q15102; recombinant PAFAH1B3, FP-rhodamine probe; inhibition, % at 3.39 µM; hit rate 0.28% among 340,000;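 active = inhibition above the screen-wide average of all tested compounds plus 3 SD, cut at about 25% in these data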;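 note: 0% = enzyme with DMSO only and 100% = wells lacking PAFAH1B3 protein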
Target sequence (Q15102 whole entry, looked up): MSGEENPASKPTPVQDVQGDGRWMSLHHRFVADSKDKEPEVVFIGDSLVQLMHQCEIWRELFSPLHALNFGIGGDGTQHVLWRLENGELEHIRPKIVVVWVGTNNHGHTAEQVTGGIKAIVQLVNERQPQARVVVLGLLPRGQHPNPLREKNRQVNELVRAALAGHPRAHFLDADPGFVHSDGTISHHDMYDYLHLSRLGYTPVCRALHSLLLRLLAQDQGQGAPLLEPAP
ATG4B inhibitor: ATG4B protease inhibitors, primary screen, biochemical, fluorescence, uHTS; Cysteine protease ATG4B (Homo sapiens), Q9Y4P1; ATG4B cleavage of LC3-PLA2, NBD-HPC fluorescence, 1 h; inhibition, % at 8.33 µM; hit rate 0.51% among 340,000; AID 504462, 2011; in the data active = inhibition above about 40%
* hit, by the source's call; . = not tested or not shown. Rows were chosen to be rich in hits. Some 3% of all compounds tested hit in one or more screens of this group.

SMILES | PAFAH2 FP inh | PAFAH1B2 FP inh | pPAFAH inh | DAGLB inh | PAFAH1B3 inh | ATG4B inhibitor
C[C@H]1CN([C@@H](C)CO)C(=O)c2cc(NS(=O)(=O)c3ccc(F)cc3)ccc2O[C@H]1CN(C)S(=O)(=O)c1cn(C)cn1 | 1.1 | 6.7 | 27.9* | -3.3 | 7.3 | 8.0
C[C@@H]1CN([C@H](C)CO)C(=O)c2cc(NS(=O)(=O)c3cccs3)ccc2O[C@H]1CN(C)Cc1ccccc1 | 2.2 | 2.9 | 7.1 | -5.2 | 7.7 | -17.8
Cc1nc(S/C(=C/c2ccc(-c3ccc(Cl)cc3)o2)C(=O)O)n[nH]1 | 19.1 | 9.1 | 10.8 | 4.8 | 5.3 | -0.3
CC1CN(c2ncnc3c2c(-c2ccccc2)cn3-c2ccc(F)cc2)CC(C)O1 (stereo not drawn) | 5.3 | -1.8 | -0.1 | -3.2 | 5.9 | -8.0
O=C(CN1C(=O)NC2(CCCC2)C1=O)Nc1ccc(F)c([N+](=O)[O-])c1 | 1.5 | 6.0 | 3.2 | 1.2 | -1.6 | -3.4
CC(O)CNc1nc2ccccc2n1CC(=O)NCCc1ccc(Cl)cc1 (stereo not drawn) | -0.3 | 27.6* | 4.0 | -1.4 | 1.1 | 1.9
COCn1c(-c2ccc(OC)cc2)nc2ccccc21 | 5.0 | 1.6 | -4.4 | -2.5 | 6.7 | -9.1
COc1ccc(-c2cc(C(=O)N(C)Cc3nc4ccccc4c(=O)[nH]3)c3ccccc3n2)cc1OC | -5.3 | 6.7 | -6.0 | 2.5 | 2.3 | -15.8
Brc1ccc(CSc2nnc(-c3ccccn3)n2Cc2ccco2)cc1 | -3.6 | 12.2 | -0.7 | -2.7 | 0.4 | 50.1*
CCOC(=O)c1c(C)nc2c(c1-c1cc(OC)ccc1OC)C(=O)c1ccccc1-2 | 1.0 | -0.5 | 2.1 | -2.0 | 3.5 | -6.7
COc1ccc(NS(=O)(=O)c2ccc(OC)c(NC(=O)CCC3CCCCC3)c2)cc1 | -5.9 | 10.1 | 28.5* | -5.4 | 4.2 | -1.5
CCC(=O)Nc1ccc(S(=O)(=O)NC[C@H]2O[C@@H](n3cc(C)c(=O)[nH]c3=O)C[C@@H]2O)cc1 | . | . | . | 1.3 | . | .
O=C(NCCN1CCOCC1)C1CC(=O)N(c2ccc(Cl)cc2)C1 (stereo not drawn) | -4.1 | 2.2 | -7.1 | 1.0 | 7.7 | -2.4
COc1ccc(NC(=O)N(C)C[C@H]2Oc3c(NS(=O)(=O)c4cccs4)cccc3C(=O)N([C@H](C)CO)C[C@@H]2C)cc1 | 0.4 | 3.6 | -2.3 | -2.7 | 9.8 | 8.1
O=c1[nH]c(CSc2nc3ccccc3s2)nc2ccccc12 | -0.6 | 30.6* | -1.4 | -0.3 | 3.0 | -4.2
CC(=O)Nc1ccc(NC(=O)CSc2nnnn2-c2ccc(F)cc2)cc1 | 0.8 | 6.8 | -1.8 | -0.4 | 8.2 | 1.6
C#CCn1cc(/C=N/Nc2nc3ccccc3[nH]2)c2ccccc21 | 23.3 | 16.4 | 29.4* | 5.2 | 23.7 | -18.2
O=C(COC(=O)c1ccc(Br)o1)Nc1ncc([N+](=O)[O-])s1 | 24.8 | 5.7 | 26.6* | 14.2 | 16.6 | 11.1
COc1ccc(NC(=O)COC(=O)CCC2CCCCC2)cc1 | 32.3* | 12.2 | 31.8* | -6.5 | 4.4 | -1.9
CC1/C(=N/O)CC(c2ccccc2)NC1c1ccccc1 (stereo not drawn) | 2.6 | 5.3 | 5.8 | -9.2 | -4.9 | -2.3
C[C@H]1COC(=O)[C@@H](Cc2ccc(F)cc2)CC/C=C/C[C@H](CC(=O)N(CCO)Cc2ccccc2)C(=O)N1 | -6.6 | 24.8* | 0.7 | -0.9 | -2.0 | -5.5
COc1cc(C(c2c(C)[nH][nH]c2=O)c2c(C)[nH][nH]c2=O)ccc1OCc1ccc([N+](=O)[O-])cc1 | 1.0 | 25.6* | 10.7 | 2.8 | 8.5 | -9.1
O=S(=O)(NC1CCCC1)c1ccc(S(=O)(=O)N2CCc3ccccc32)cc1 | 8.1 | 27.0* | 27.4* | -2.9 | 0.1 | -9.6
NC(=O)/C(=C/c1ccco1)C(N)=S | 6.7 | 10.1 | 25.8* | 1.3 | 16.2 | -5.1
COc1cc2ccccc2cc1C(=O)NC(=S)Nc1cccc(C(=O)O)c1C | -1.0 | 0.5 | 2.3 | 5.2 | 5.0 | -7.0
SMILES | PAFAH2 FP inh | PAFAH1B2 FP inh | pPAFAH inh | DAGLB inh | PAFAH1B3 inh | ATG4B inhibitor
CCOC(=O)N1CCC2(CC1)C(C#N)=C(N)Oc1n[nH]c(CSc3ccc(C)cc3)c12 | 2.3 | 27.3* | 5.6 | -1.0 | 2.6 | -6.5
O=C(COC(=O)CNC(=O)c1ccc(Cl)cc1Cl)Nc1cccc(S(=O)(=O)N2CCCC2)c1 | 3.9 | 0.6 | 29.7* | -3.4 | 4.0 | -10.6
O=C(CCCN1C(=O)/C(=C\c2cccs2)SC1=S)Nc1ccc(O)cc1C(=O)O | 13.2 | 43.9* | 25.3* | 10.9 | 5.1 | 10.8
Cc1ccc(CNC(=O)CSc2nc3[nH]ncc3c(=O)[nH]2)cc1 | 1.1 | 5.5 | -0.7 | 0.4 | 10.4 | 11.4
CC1(OC(=O)c2cccs2)C(=O)C=C2C=C(c3ccc(C#N)cc3)OC=C2C1=O (stereo not drawn) | . | . | 44.6* | . | . | .
Cc1nc(N)nc(N)c1/C=C/C(C)(C)c1ccc(Cl)cc1 | 5.8 | 41.8* | . | 2.1 | -0.3 | -8.6
C[C@H](CO)N1C[C@H](C)[C@@H](CN(C)C(=O)Nc2ccc(C(F)(F)F)cc2)Oc2c(NC(=O)Nc3ccc(C(F)(F)F)cc3)cccc2C1=O | -50.8 | 50.5* | -14.6 | -4.2 | -40.7 | -7.1
CCCCCCSC1=C(C#N)C(c2ccc(C)o2)CC(=O)N1 (stereo not drawn) | 18.3 | 5.3 | 25.4* | 2.3 | 10.1 | -0.4
CN1C(=O)C(CC(=O)Nc2ccc(F)cc2)N(CCCc2ccccc2)C1=S (stereo not drawn) | 1.4 | 27.0* | 1.6 | -8.1 | 1.9 | 34.2
COc1ccccc1C(CNC(=O)c1cccc(S(=O)(=O)Nc2ccc(C)cc2)c1)N1CCCC1 (stereo not drawn) | 2.4 | 1.7 | 30.7* | -1.0 | 3.6 | -7.7
Nc1ccn([C@@H]2O[C@H](CNC(=O)[C@@H](N)CSCc3ccccc3)[C@@H](O)[C@H]2O)c(=O)n1 | . | . | . | -0.9 | . | .
C[C@H]1CN([C@@H](C)CO)C(=O)c2cccc(NC(=O)Nc3ccc(C(F)(F)F)cc3)c2O[C@@H]1CN(C)C(=O)Nc1ccc(F)cc1 | -24.3 | 52.2* | 3.2 | -0.5 | -13.3 | -12.5
COc1cc(/C=C2\C(=N)N3N=C(S(C)(=O)=O)SC3=NC2=O)cc(OC)c1OCCOc1ccccc1C | -16.2 | 1.0 | 16.8 | -1.1 | -0.8 | 77.2*
O=C(Cn1nc(Br)nc1Br)c1ccccc1 | 51.5* | 29.4* | 4.1 | -2.7 | 46.7* | 3.5
Cc1ccc(N2C(=O)c3cccc4c([N+](=O)[O-])ccc(c34)C2=O)c2cccnc12 | 0.9 | 7.0 | -1.6 | -0.8 | 24.0 | -3.9
O=C(CSc1nnc(CNc2ccc(Cl)cc2)o1)Nc1nc2c(s1)CCCC2 | 12.1 | 24.3* | 22.0 | 9.6 | 5.8 | 4.5
CC(C)[C@H](NC(=O)c1ccccc1F)C(=O)NC1CCCCCCC1 | 0.4 | 5.3 | 5.5 | 2.9 | 2.7 | 4.9
